Experiment [1] deals with human Peroxisome Proliferator-activated Receptor alpha (PPARa), PPARA (gene 5465) (UniProt Q07869). Put plainly: ATG_PPARa_TRANS: Attagene TRANS-FACTORIAL HepG2 Assay for human Peroxisome Proliferator-activated Receptor alpha (PPARa) (AID 2283001; active means hit-call score of the fitted dose curve at least 0.9, where 1 is the maximum). In a few lines: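 Reporter transcripts quantified by RT-PCR plus capillary electrophoresis after 24 h treatment, fitted upward relative to DMSO. Cells: human HepG2 transiently carrying multiple GAL4-UAS reporter units driven by NR-Gal4 chimeras.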
human Peroxisome Proliferator-activated Receptor alpha (PPARa), PPARA (gene 5465), sequence (Q07869 whole entry, looked up, the tested form may be a part): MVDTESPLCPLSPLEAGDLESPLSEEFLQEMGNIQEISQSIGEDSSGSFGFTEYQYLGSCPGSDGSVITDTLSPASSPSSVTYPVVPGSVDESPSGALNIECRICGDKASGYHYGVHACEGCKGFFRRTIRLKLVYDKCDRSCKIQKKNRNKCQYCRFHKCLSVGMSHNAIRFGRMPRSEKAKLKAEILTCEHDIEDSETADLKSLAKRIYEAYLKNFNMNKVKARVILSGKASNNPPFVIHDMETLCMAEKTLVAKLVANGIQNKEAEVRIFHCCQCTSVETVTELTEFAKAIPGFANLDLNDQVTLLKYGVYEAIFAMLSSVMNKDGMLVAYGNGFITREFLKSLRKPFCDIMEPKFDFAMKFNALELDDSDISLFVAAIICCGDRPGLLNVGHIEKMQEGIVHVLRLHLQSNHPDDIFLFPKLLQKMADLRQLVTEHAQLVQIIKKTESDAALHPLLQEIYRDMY

Experiment [2] concerns the target human Peroxisome Proliferator-activated Receptor delta (PPARd), PPARD (gene 5467) (UniProt Q03181). Nature of the experiment: ATG_PPARd_TRANS: Attagene TRANS-FACTORIAL HepG2 Assay for human Peroxisome Proliferator-activated Receptor delta (PPARd) (AID 2283002; active means hit-call score of the fitted dose curve at least 0.9, where 1 is the maximum). In outline:
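Read-out is induced reporter mRNA, quantified by RT-PCR with fluorescent labelling and capillary electrophoresis after 24 h dosing. Cells are HepG2 transiently carrying multiple GAL4-UAS reporter units driven by exogenous NR-GAL4 chimeras; DMSO serves as baseline.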

Read-out in experiment [3]: Intercellular Adhesion Molecule 1 (ICAM1), ICAM1 (gene 3383)
Nature of the experiment: BSK_3C_ICAM1: BioMAP Diversity Plus: 3C Assay for Intercellular Adhesion Molecule 1 (ICAM1) Biomarker Activity (AID 2283003). The conditions noted are these: primary human endothelial cells (HUVEC); actives raise or lower the signal. In outline: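 Chemicals are dosed onto primary human umbilical vein endothelium (3C system). After 24 h, ICAM-1 is measured by ELISA, and responses are fitted bidirectionally relative to DMSO.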

For experiment [4], the target named is human Retinoic Acid Receptor beta (RARb), RARB (gene 5915) (UniProt P10826). Nature of the experiment: ATG_RARb_TRANS: Attagene TRANS-FACTORIAL HepG2 Assay for human Retinoic Acid Receptor beta (AID 2283004; active means hit-call score of the fitted dose curve at least 0.9, where 1 is the maximum). In outline:
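Transient transfection of HepG2 with multiple reporter units → chemical dosing, 24 h → total RNA isolation → RT with oligo(dT) → reporter-specific PCR, 6-FAM primer extension, HpaI digest → capillary electrophoresis. Positive direction vs DMSO control.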

In experiment [5] the target is Retinoic acid receptor alpha (Homo sapiens) (UniProt P10276). Nature of the experiment: ATG_RARa_TRANS: Attagene TRANS-FACTORIAL HepG2 Assay for human Retinoic Acid Receptor alpha (RARa) (AID 2283005; active means hit-call score of the fitted dose curve at least 0.9, where 1 is the maximum). In outline: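 Reporter transcripts, measured by RT-PCR with fluorescent labeling and capillary electrophoresis after 24 h dosing, reflect activity of an exogenous human RARa–GAL4 fusion in transiently transfected HepG2. Fitted for increase relative to DMSO.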
Retinoic acid receptor alpha (Homo sapiens), sequence (P10276 whole entry, looked up, the tested form may be a part): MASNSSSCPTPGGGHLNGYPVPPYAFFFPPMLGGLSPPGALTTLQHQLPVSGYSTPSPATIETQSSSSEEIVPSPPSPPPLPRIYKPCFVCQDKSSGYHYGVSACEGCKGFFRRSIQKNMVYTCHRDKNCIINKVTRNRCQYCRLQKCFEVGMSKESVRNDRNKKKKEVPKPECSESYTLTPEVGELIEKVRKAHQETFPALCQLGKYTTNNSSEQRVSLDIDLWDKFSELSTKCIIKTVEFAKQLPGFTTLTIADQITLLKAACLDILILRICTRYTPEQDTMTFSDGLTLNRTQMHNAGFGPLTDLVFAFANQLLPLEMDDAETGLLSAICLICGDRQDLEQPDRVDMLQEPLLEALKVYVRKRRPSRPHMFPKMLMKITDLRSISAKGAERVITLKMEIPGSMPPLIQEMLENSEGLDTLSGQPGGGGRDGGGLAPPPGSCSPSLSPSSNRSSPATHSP

The nature of experiment [6]: BSK_3C_Proliferation: Cell Proliferation Assessment in the BioMAP Diversity Plus: 3C Assay (AID 2283006).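 On AC50: potency may reflect either rise or fall in cell number versus DMSO.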 To be noted: primary human endothelial cells (HUVEC). In a few lines: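 Cells (human umbilical vein endothelial, sub-confluent) receive test chemical; after 48 h they are fixed in 10% trichloroacetic acid, stained with 0.1% SRB and read at 560 nm. Activity is referenced to DMSO, fitting increases and decreases.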

The target in experiment [7] is Peroxisome proliferator-activated receptor gamma (Homo sapiens) (UniProt P37231). Nature of the experiment: ATG_PPARg_TRANS: Attagene TRANS-FACTORIAL HepG2 Assay for human Peroxisome Proliferator-activated Receptor-gamma (PPARg) (AID 2283007; active means hit-call score of the fitted dose curve at least 0.9, where 1 is the maximum). In outline: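 Multiplexed reporter transcription units in HepG2, 24 h dosing, reporter transcripts quantified by fluorescent RT-PCR and capillary electrophoresis. Increase over DMSO scored.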
Peroxisome proliferator-activated receptor gamma (Homo sapiens), sequence (P37231 whole entry, looked up): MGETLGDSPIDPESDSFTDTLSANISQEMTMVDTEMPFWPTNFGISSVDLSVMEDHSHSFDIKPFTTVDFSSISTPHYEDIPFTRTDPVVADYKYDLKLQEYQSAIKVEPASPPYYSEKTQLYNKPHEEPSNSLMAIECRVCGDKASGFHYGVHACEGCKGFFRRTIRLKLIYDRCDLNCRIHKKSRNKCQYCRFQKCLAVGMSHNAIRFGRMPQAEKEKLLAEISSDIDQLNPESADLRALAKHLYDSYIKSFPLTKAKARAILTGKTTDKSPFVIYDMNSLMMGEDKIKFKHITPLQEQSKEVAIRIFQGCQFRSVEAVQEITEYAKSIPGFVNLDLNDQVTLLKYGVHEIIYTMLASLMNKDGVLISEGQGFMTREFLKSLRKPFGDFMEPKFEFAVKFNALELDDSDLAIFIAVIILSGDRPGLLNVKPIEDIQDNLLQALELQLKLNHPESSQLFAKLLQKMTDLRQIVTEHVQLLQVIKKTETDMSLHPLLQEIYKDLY

For experiment [8], the target named is Nuclear receptor subfamily 1 group I member 2 (Homo sapiens) (UniProt O75469). Nature of the experiment: ATG_PXR_TRANS: Attagene TRANS-FACTORIAL HepG2 Assay for human Pregnane X Receptor (PXR) (AID 2283008; active means hit-call score of the fitted dose curve at least 0.9, where 1 is the maximum). In outline: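 Transient HepG2 transfectants carrying multiplexed reporter transcription units; PXR activity read through a Gal4 chimera. 24 h exposure. RT-PCR/CE fluorescence; upward curve fit referenced to DMSO.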
Nuclear receptor subfamily 1 group I member 2 (Homo sapiens), sequence (O75469 whole entry, looked up, the tested form may be a part): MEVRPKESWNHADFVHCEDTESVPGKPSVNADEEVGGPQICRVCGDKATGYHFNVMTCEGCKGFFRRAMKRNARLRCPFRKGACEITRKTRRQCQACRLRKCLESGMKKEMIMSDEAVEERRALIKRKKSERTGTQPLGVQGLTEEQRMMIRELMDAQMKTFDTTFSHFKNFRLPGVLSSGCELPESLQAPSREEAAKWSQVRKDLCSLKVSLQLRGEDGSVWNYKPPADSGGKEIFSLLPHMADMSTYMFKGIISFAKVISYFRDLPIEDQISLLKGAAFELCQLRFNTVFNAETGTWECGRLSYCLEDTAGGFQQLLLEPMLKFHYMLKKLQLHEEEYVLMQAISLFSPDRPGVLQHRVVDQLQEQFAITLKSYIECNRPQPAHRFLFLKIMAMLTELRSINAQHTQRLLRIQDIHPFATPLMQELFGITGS

Experiment [9] addresses human Retinoic Acid Receptor gamma (RARg), RARG (gene 5916) (UniProt P13631). Nature of the experiment: ATG_RARg_TRANS: Attagene TRANS-FACTORIAL HepG2 Assay for human Retinoic Acid Receptor gamma (RARg) (AID 2283009; active means hit-call score of the fitted dose curve at least 0.9, where 1 is the maximum). In outline:
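TRANS format measured activity of exogenous NR-GAL4 fusion (RARg) in transfected HepG2 liver cells after 24 h dosing. Induced reporter RNA was detected by RT-PCR/capillary electrophoresis fluorescence, analysed in the positive direction against DMSO.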

In experiment [10] the target is human RAR-related Orphan Receptor beta (RORb), RORB (gene 6096) (UniProt Q92753). Nature of the experiment: ATG_RORb_TRANS: Attagene TRANS-FACTORIAL HepG2 Assay for human RAR-related Orphan Receptor beta (RORb) (AID 2283010; active means hit-call score of the fitted dose curve at least 0.9, where 1 is the maximum). In outline: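 Transfect HepG2 with multiple GAL4-UAS reporter transcription units; dose chemicals for 24 h; isolate RNA, reverse-transcribe and PCR-amplify reporter sequences; label, digest and resolve fragments by capillary electrophoresis; fit increases relative to DMSO.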

For experiment [11], the target named is Retinoic acid receptor RXR-alpha (Homo sapiens) (UniProt P19793). Put plainly: ATG_RXRa_TRANS: Attagene TRANS-FACTORIAL HepG2 Assay for human Retinoid X Receptor alpha (RXRa) (AID 2283012; active means hit-call score of the fitted dose curve at least 0.9, where 1 is the maximum). In a few lines:
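Measures exogenous chimeric NR-GAL4 activity in transfected HepG2 liver cells after 24 h of dosing. Induced reporter mRNA was detected by RT-PCR with capillary electrophoresis, and gain of signal was analysed against DMSO.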

For experiment [12], the target named is human Retinoid X Receptor beta (RXRb), RXRB (gene 6257) (UniProt P28702). Put plainly: ATG_RXRb_TRANS: Attagene TRANS-FACTORIAL HepG2 Assay for human Retinoid X Receptor beta (RXRb) (AID 2283013; active means hit-call score of the fitted dose curve at least 0.9, where 1 is the maximum). In a few lines: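 Chimeric receptor-Gal4 activity was assessed in transiently transfected human HepG2 cells after 24 h exposure. Transcripts from GAL4-UAS reporters were quantified by fluorescent RT-PCR and capillary electrophoresis, with DMSO as negative control and baseline.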

Experiment [13] concerns the target human Thyroid Receptor alpha (THRa1), THRA (gene 7067) (UniProt P10827). Put plainly: ATG_THRa1_TRANS: Attagene TRANS-FACTORIAL HepG2 Assay for human Thyroid Receptor alpha (THRa1) (AID 2283014; active means hit-call score of the fitted dose curve at least 0.9, where 1 is the maximum). In outline:
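Reporter transcript induction, read by capillary electrophoresis of 6-FAM-labelled RT-PCR products, reflects activity of a transfected THRa1-Gal4 fusion in HepG2 liver cells. Cells were dosed for 24 h; activity was fitted in the positive direction against DMSO.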

Read-out in experiment [14]: E-selectin (Homo sapiens) (UniProt P16581)
Put plainly: BSK_3C_Eselectin: BioMAP Diversity Plus: 3C Assay for Eselectin Biomarker Activity (AID 2283015).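 On outcome: cell surface E-selectin protein quantified by ELISA 24 h after dosing.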 To be noted: primary human endothelial cells (HUVEC); actives raise or lower the signal. In a few lines:
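ELISA read-out of E-selectin on endothelial monolayers after 24 h chemical treatment. Human umbilical vein primary cells served as the system, with DMSO defining baseline activity for bidirectional fitting.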

Read-out in experiment [15]: Interleukin-1 alpha (IL1a), IL1A (gene 3552)
Nature of the experiment: BSK_BE3C_IL1a: BioMAP Diversity Plus: BE3C Assay for Interleukin-1 alpha (IL1a) Biomarker Activity (AID 2283016). The conditions noted are these: primary human bronchial epithelial cells; actives raise or lower the signal. In outline: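 Signal from IL-1a ELISA, taken 24 h after chemical dosing of human bronchial epithelial cells, is compared with DMSO as baseline using bidirectional curve fitting.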

Read-out in experiment [16]: Monocyte Chemoattractant Protein-1 (MCP1), CCL2 (gene 6347)
Nature of the experiment: BSK_3C_MCP1: BioMAP Diversity Plus: 3C Assay for Monocyte Chemoattractant Protein-1 (MCP1) Biomarker Activity (AID 2283017). The conditions noted are these: primary human endothelial cells (HUVEC); actives raise or lower the signal. In outline: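 ELISA read-out of MCP-1 from human umbilical vein endothelial cell cultures harvested 24 h post-dosing. Gain or loss of signal was fitted relative to DMSO.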

Read-out in experiment [17]: Monocyte Chemoattractant Protein-1 (MCP1), CCL2 (gene 6347)
Put plainly: BSK_4H_MCP1: BioMAP Diversity Plus: 4H Assay for Monocyte Chemoattractant Protein-1 (MCP1) Biomarker Activity (AID 2283018). The conditions noted are these: primary human endothelial cells (HUVEC); actives raise or lower the signal. In a few lines:
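Endothelial cells from umbilical vein were treated with test chemical, then after 24 h MCP-1 levels were quantified by ELISA; endpoint values came from bidirectional fitting with DMSO as baseline of activity.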

Read-out in experiment [18]: Human Leukocyte Antigen - DR isotype (HLADR), HLA-DRA (gene 3122)
Nature of the experiment: BSK_3C_HLADR: BioMAP Diversity Plus: 3C Assay for Human Leukocyte Antigen - DR isotype (HLADR) Biomarker Activity (AID 2283019). To be noted: primary human endothelial cells (HUVEC); actives raise or lower the signal. In a few lines: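 ELISA readout of surface HLA-DR on human umbilical vein endothelium, taken 24 h after chemical treatment. Gain- and loss-of-signal were both fitted relative to DMSO.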

Read-out in experiment [19]: Interleukin-8 (IL8), CXCL8 (gene 3576)
Put plainly: BSK_3C_IL8: BioMAP Diversity Plus: 3C Assay for Interleukin-8 (IL8) Biomarker Activity (AID 2283020). The conditions noted are these: primary human endothelial cells (HUVEC); actives raise or lower the signal. In outline:
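Endothelial primary cells of human umbilical vein origin are dosed with chemical; after 24 h the IL-8 biomarker is measured by ELISA, and concentration–response is fitted in both directions versus DMSO.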

Read-out in experiment [20]: Monokine induced gamma interferon (MIG), CXCL9 (gene 4283)
Nature of the experiment: BSK_3C_MIG: BioMAP Diversity Plus: 3C Assay for Monokine induced gamma interferon (MIG) Biomarker Activity (AID 2283021).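 On AC50: MIG protein level measured by immunoassay in the treated endothelial cultures.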 The conditions noted are these: primary human endothelial cells (HUVEC); actives raise or lower the signal. In a few lines:
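Endothelial primary cells (human umbilical vein) are dosed with test chemical in the 3C system. MIG levels are measured by ELISA at 24 h and fitted in both directions relative to DMSO.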

Inconclusive results are not listed. Activity calls are given as the source filed them. How the source made its calls, unless noted: active means hit-call score of the fitted dose curve at least 0.9, where 1 is the maximum; inactive means score below 0.9.

Retinoic acid receptor RXR-alpha (Homo sapiens), sequence (P19793 whole entry, looked up, the tested form may be a part): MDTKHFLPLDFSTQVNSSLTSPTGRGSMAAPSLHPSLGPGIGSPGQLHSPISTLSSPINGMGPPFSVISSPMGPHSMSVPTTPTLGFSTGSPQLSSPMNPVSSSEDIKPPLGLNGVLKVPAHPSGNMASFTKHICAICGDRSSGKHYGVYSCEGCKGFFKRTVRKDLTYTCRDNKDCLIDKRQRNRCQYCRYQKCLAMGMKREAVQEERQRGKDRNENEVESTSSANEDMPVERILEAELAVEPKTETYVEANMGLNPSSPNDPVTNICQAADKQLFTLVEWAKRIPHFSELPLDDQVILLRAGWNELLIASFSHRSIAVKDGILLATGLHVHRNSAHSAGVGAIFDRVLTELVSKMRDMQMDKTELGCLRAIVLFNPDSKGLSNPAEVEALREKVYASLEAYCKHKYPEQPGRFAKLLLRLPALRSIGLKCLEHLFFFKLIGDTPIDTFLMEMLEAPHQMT
E-selectin (Homo sapiens), sequence (P16581 whole entry, looked up): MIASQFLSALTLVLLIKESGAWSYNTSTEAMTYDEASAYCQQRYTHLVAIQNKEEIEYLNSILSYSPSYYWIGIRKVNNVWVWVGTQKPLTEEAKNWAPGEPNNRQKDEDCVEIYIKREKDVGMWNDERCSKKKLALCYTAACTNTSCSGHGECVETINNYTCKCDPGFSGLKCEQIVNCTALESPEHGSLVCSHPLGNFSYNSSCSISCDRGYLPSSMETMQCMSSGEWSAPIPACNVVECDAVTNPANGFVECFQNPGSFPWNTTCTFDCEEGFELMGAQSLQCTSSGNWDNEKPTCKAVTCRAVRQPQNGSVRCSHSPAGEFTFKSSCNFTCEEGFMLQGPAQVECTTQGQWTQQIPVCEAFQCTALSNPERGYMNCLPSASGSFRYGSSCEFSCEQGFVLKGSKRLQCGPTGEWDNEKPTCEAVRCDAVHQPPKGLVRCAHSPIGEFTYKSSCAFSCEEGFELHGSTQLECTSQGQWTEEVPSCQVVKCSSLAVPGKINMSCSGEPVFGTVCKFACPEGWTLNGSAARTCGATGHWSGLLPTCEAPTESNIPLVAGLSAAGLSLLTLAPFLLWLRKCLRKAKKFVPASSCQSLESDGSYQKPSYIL
human Retinoic Acid Receptor beta (RARb), RARB (gene 5915), sequence (P10826 whole entry, looked up): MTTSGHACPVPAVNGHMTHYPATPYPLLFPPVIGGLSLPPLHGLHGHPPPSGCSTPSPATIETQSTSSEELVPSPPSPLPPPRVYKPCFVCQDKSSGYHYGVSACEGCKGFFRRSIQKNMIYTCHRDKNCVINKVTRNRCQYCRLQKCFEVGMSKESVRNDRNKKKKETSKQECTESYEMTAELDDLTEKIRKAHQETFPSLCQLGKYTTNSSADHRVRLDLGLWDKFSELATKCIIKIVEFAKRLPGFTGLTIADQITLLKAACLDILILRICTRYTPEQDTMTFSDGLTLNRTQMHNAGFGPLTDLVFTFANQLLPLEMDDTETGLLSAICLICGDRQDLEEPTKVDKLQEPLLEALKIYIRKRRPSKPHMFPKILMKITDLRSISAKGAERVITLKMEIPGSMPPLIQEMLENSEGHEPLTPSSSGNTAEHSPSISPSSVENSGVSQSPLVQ
human Thyroid Receptor alpha (THRa1), THRA (gene 7067), sequence (P10827 whole entry, looked up, the tested form may be a part): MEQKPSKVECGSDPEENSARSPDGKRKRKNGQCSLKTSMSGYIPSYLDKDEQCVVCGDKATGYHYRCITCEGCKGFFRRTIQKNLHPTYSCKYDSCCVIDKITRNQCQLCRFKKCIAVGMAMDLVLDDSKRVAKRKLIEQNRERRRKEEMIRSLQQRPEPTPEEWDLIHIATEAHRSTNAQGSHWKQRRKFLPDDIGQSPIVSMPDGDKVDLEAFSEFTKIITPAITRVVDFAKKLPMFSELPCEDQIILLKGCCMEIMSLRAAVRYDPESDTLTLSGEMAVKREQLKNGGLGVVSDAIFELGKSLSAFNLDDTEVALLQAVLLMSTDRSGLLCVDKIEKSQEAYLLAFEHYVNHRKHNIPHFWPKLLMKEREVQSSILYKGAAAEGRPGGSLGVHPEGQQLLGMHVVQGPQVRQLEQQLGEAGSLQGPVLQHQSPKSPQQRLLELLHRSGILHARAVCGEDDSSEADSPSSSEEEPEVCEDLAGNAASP
human Peroxisome Proliferator-activated Receptor delta (PPARd), PPARD (gene 5467), sequence (Q03181 whole entry, looked up, the tested form may be a part): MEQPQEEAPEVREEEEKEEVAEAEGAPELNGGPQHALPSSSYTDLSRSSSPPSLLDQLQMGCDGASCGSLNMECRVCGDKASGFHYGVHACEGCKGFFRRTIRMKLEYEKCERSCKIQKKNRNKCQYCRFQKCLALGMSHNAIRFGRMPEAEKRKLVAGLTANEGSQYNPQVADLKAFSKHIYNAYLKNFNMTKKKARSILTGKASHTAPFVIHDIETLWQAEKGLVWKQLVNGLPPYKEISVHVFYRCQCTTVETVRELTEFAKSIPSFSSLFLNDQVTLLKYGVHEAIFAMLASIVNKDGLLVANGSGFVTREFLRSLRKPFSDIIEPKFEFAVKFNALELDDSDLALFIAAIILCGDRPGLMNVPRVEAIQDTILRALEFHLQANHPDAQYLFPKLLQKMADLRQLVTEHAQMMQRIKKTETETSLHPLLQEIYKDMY
human Retinoic Acid Receptor gamma (RARg), RARG (gene 5916), sequence (P13631 whole entry, looked up, the tested form may be a part): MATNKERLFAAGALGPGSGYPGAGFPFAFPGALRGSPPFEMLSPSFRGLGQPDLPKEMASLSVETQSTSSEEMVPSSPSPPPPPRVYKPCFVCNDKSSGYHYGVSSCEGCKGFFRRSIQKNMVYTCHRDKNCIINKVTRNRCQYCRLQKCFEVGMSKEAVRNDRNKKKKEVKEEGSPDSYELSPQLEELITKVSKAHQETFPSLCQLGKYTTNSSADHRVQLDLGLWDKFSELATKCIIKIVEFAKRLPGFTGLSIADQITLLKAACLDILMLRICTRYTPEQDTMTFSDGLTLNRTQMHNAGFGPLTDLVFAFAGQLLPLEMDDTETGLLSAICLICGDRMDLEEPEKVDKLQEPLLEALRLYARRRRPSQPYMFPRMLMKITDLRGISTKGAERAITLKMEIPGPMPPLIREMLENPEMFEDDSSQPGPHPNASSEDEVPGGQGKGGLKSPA

What is called AC50 is the midpoint of the concentration-response curve, whichever way the signal moves. On to `c1ccc2c(c1)-c1cccc3cccc-2c13`, for which the compound was called inactive in experiment [1], in [2], in experiment [3], in experiment [4], in [5] and in experiment [6]. Moreover, the result in [7], in [8], in [9], in experiment [10], in experiment [11] and in experiment [13] was inactive. Also, the outcome in experiment [14], in experiment [15], in experiment [16], in [17], in experiment [18] and in [19] was inactive. For the same compound, the outcome in experiment [20] was inactive. In addition, the AC50 in [12] was 31.2 µM (active).
Regarding `Nc1ccc(N=Nc2ccccc2)cc1`, the call in experiment [1], in [3], in experiment [4], in [5], in experiment [8] and in experiment [9] was inactive. The call in experiment [11], in experiment [14], in [15], in [16], in [17] and in experiment [18] was inactive. The result in [19] and in experiment [20] was inactive. The AC50 in [6] was 12.2 µM (active); in experiment [7], 100 µM (active).
Consider `O=C1CCCO1`, for which the compound was called inactive in [1], in experiment [3], in experiment [4], in experiment [6], in experiment [7] and in experiment [11]. Besides, the outcome in [13], in [14], in [15], in experiment [16], in experiment [17] and in experiment [18] was inactive. Moreover, the outcome in [19] and in experiment [20] was inactive.
As for `COc1cc(C=O)cc2c1[C@H](COC(N)=O)[C@]1(OC(C)=O)ON2C[C@H]2[C@@H]1N2C(C)=O`, the call in experiment [1], in experiment [2] and in experiment [7] was inactive. Also, the half-maximal activity concentration (AC50) in experiment [3] is 23.3 µM (active); in experiment [6] it was 0.369 µM (active); in experiment [14] it was 10.8 µM (active); in [15], 2.63 µM (active); in [16], 6.85 µM (active); in experiment [17], 3.22 µM (active). The results for the AC50 in experiment [18], in [19] and in experiment [20] were 15.9 µM (active), 11.9 µM (active) and 29.2 µM (active), respectively.
